PI5P4K alpha inh: inhibitors of human PI5P4K alpha | PI5P4Kalpha enzyme, ADP-Glo luminescence, 60 min; hits give low values | max response, % | hit rate 1.2% among 330,000 | P48426; active = max response of -50% or lower; inconclusive = between -30% and -50%; inactive = -30% or higher; note: value at the top dose of about 77 µM
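ADP-Glo luminescence end-point read after a 60 min room-temperature kinase reaction of PI5P4Kalpha plus substrate, initiated with ATP at 5 microM final. Buffer: 0.038 M HEPES pH 7.4, EGTA, 0.1% CHAPS, 5% DMSO.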
12-LOX inh: ALOX12 (human) lipoxygenase inhibition; P18054; purified 12hLO, xylenol orange hydroperoxide absorbance; Potency, µM (doses to about 108 µM), actives largely listed as inhibitors; hit rate 1.1% among 580,000; AID 1671190
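Hydroperoxide product was detected by ferrous iron/xylenol orange as the 573 to 405 nm absorbance ratio. Arachidonic acid at 40 uM (final) was turned over for 30 min at room temperature by 150 nM human 12hLO, pH 7.0 Hepes buffer, after 15 min compound preincubation.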
POLK inh: blocks human DNA polymerase kappa activity. Potency, µM (highest dose often 107 µM), most hits filed as inhibitors. Q9UBT6. hit rate 0.53% among 400,000. purified Pol kappa, fluorescent DNA synthesis assay, 10 min
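10 nM Pol kappa was preincubated with compounds for 15 min at room temperature. Reaction started with 50 nM (final) substrate. Fluorescence read kinetically at 0 and 10 min.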
POLB inh: blocks human DNA polymerase beta activity; P06746; Pol beta primer extension/strand displacement, fluorescence kinetic; Potency, µM (top dose mostly 114 µM), usual class: inhibitors; hit rate 1.3% among 340,000
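Reaction started by 50 nM substrate onto compound-treated Pol beta (10 nM, 15 min preincubation, room temperature); plates read at 0 min and 10 min. Normalized concentration-effect data fitted by four-parameter Hill equation.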
POLH inh: blocks human DNA polymerase eta activity | Q9Y253 | recombinant Pol eta, fluorescent DNA replication assay | Potency, µM (top dose mostly 114 µM), hits mostly inhibitors | hit rate 1.2% among 390,000
Target sequence (Q9Y253 whole entry, looked up): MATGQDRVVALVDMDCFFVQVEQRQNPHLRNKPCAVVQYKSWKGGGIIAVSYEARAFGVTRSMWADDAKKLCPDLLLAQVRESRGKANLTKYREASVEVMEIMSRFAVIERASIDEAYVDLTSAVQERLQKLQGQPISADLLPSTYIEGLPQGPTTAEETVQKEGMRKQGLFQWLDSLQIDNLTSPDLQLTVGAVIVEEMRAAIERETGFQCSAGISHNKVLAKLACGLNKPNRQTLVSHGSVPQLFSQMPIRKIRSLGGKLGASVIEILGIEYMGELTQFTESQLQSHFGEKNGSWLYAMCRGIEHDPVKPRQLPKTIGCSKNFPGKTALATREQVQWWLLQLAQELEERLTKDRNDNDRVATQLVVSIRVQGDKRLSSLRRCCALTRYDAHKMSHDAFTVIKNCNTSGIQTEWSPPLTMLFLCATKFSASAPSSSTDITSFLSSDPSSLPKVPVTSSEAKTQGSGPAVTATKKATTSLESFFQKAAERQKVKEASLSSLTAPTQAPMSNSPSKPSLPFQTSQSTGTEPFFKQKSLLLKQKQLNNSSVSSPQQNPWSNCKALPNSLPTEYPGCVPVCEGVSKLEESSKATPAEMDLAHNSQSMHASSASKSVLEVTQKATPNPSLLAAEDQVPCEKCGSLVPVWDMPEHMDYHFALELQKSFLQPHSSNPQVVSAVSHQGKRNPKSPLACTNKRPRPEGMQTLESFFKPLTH
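Pol eta (10 nM) was preincubated with compounds for 15 min at room temperature, after which fluorescent replication substrate (50 nM final) was added to start the reaction. Fluorescence was read kinetically at 0 and 10 min.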
POLI inh: DNA polymerase iota (human) inhibition | Potency, µM (top dose mostly 115 µM), usual class: inhibitors | hit rate 1% among 390,000 | Q9UNA4 | Pol iota fluorescent replication assay, 10 min | AID 588590
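Pol iota at 10 nM preincubated 15 min with compounds at room temperature; reaction started with fluorescent substrate, 50 nM final. Fluorescence read kinetically at 0 and 10 min; buffer-only wells as negative control.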
Large screens that a line does not name were inactive. Hits are enriched below; roughly 2.9% of the tested compounds scored in any of these assays. Unless noted, calls come from the whole dose curve; as a rule, active = well fitted inhibition curve with a large enough effect; inconclusive = small, poorly fitted or top-dose-only effect, or another doubt; inactive = no such curve, though single readings can be large or run the other way.

Cc1noc2c(-c3cccnc3NCCCn3ccnc3)cc(-c3ccccc3)nc12	none (no result: PI5P4K alpha inh, POLK inh, POLB inh, POLH inh, POLI inh)
[O-]c1c[n+](-c2ccccc2)no1	12-LOX inh inconclusive
COc1cc(C(=O)NC(=S)NC(C)C)cc(OC)c1OC	12-LOX inh 35µM
O=C1Nc2ccc(I)cc2C1=Cc1cc(Br)c(O)c(Br)c1	12-LOX inh inconclusive, POLK inh inconclusive, POLI inh 44.7µM (no result: PI5P4K alpha inh, POLB inh, POLH inh)
CN(/C=C/C(=O)C(F)(F)F)CC(=O)O	none (no result: PI5P4K alpha inh, POLK inh, POLB inh, POLH inh, POLI inh)
Brc1ccc(-c2nn3c(-c4ccco4)nnc3s2)o1	12-LOX inh inconclusive, POLK inh inconclusive, POLB inh 45µM, POLH inh inconclusive, POLI inh inconclusive (no result: PI5P4K alpha inh)
COC(=O)c1c(NC(=O)COC(=O)[C@@H](NS(=O)(=O)c2cccc(Cl)c2)C(C)C)sc2c1CCC2	none
Cc1ccc(S(=O)(=O)N2CCOCC2)cc1C(=O)O	none (no result: PI5P4K alpha inh)
O=C(O)c1cc2cccc(S(=O)(=O)N3CCOCC3)c2cc1O	PI5P4K alpha inh -72.8, 12-LOX inh inconclusive
CC(C)CCCCCCNC(=S)Nc1ccc(S(=O)(=O)N2CCOCC2)cc1	12-LOX inh 50.1µM, POLH inh inconclusive
CC(C)(C)NC(=O)Cc1csc(-c2cccs2)n1	none (no result: PI5P4K alpha inh, POLK inh, POLB inh, POLH inh, POLI inh)
COc1cc2c(cc1OC)-c1cc(NCc3ccccn3)nc(=O)n1CC2	12-LOX inh 7.9µM, POLI inh 2.5µM
CCOC(=O)Cc1nnc(NC(=O)c2ccccc2OCC)s1	none
COc1ccc(CCNC(=O)/C=C/c2ccco2)cc1OC	12-LOX inh inconclusive, POLI inh inconclusive
Cc1ccc(NC(=O)CSc2nc(O)cc(=O)n2-c2ccc(C)cc2)cc1	12-LOX inh 2.24µM
O=C(Nc1nc(C23CC4CC(CC(C4)C2)C3)cs1)c1cccnc1	none (no result: PI5P4K alpha inh, POLK inh, POLB inh, POLH inh, POLI inh)
Cc1ccc(NS(=O)(=O)c2cccc3nsnc23)cc1	none
CN(Cc1ccccc1)C(=O)c1cccc(Nc2cc(-c3ccccc3)ncn2)c1	none (no result: PI5P4K alpha inh, POLK inh, POLB inh, POLH inh, POLI inh)
Cc1csc(NC(=O)c2ccc3ccccc3n2)n1	12-LOX inh 14.1µM
CCCNc1c(NC(=O)c2ccc(OC)c(OC)c2)c(=O)oc2ccccc12	none (no result: PI5P4K alpha inh, POLK inh, POLB inh, POLH inh, POLI inh)
CCOC(=O)c1sc(NC(=O)C(C)C)c(C#N)c1C	PI5P4K alpha inh -68, POLI inh inconclusive
CC(=O)Oc1cc2c(cc1Cl)C(c1cccs1)CC1(CC(C)(C)NC(=S)N1)O2 (centres undefined)	12-LOX inh 31.6µM
Oc1ccc(Nc2nc(-c3ccc4ccccc4c3)cs2)cc1	12-LOX inh 18µM (no result: PI5P4K alpha inh, POLK inh, POLH inh, POLI inh)
COc1cc(-c2nn3c(-c4ccco4)nnc3s2)cc(OC)c1OC	none (no result: PI5P4K alpha inh, 12-LOX inh, POLK inh, POLH inh, POLI inh)
CC(=O)c1c(C)oc2c(Br)cc(NS(=O)(=O)c3ccc(Cl)c(C)c3)cc12	none (no result: PI5P4K alpha inh, POLK inh, POLB inh, POLH inh, POLI inh)
FC(F)Sc1ccc(NC(=S)NC(c2ccccc2)c2ccccc2)cc1	12-LOX inh 39.8µM
Cc1cccc(NC(=O)c2ccc(CNC(N)=O)cc2)c1C	none (no result: PI5P4K alpha inh, POLK inh, POLB inh, POLH inh, POLI inh)
Cc1csc(NC(=O)c2cnc3ccccc3n2)n1	none
COc1cccc(-c2nc3cc(NC(=O)c4cccc([N+](=O)[O-])c4)ccc3o2)c1	none (no result: PI5P4K alpha inh, POLK inh, POLB inh, POLH inh, POLI inh)
COC(=O)CCC(=O)OC1(C)C(=O)C=C2C=C(C3CC3)N(C3CC3)C=C2C1=O (centres undefined)	POLI inh 14µM
CCOC(=O)c1cc2c(=O)n3cccc(C)c3nc2n(C)c1=N	POLB inh 79µM (no result: PI5P4K alpha inh, 12-LOX inh, POLK inh, POLH inh, POLI inh)
Clc1ccc2c(N/N=C/c3cccc(Br)c3)ccnc2c1	PI5P4K alpha inh -69, 12-LOX inh inconclusive, POLB inh 32µM
CC(C)N(C(=O)COc1ncnc2ccc(Br)cc12)c1ccccc1	none (no result: PI5P4K alpha inh, POLK inh, POLB inh, POLH inh, POLI inh)
O=C(NCCC(c1ccccc1)c1ccccc1)NNc1ccccn1	12-LOX inh 22µM (no result: PI5P4K alpha inh, POLK inh, POLB inh, POLH inh, POLI inh)
Cc1cc2nc(CSc3nc4ccc(NC(=O)C(C)(C)C)cc4s3)cc(=O)n2o1	none (no result: PI5P4K alpha inh, POLK inh, POLB inh, POLH inh, POLI inh)
Cn1c(=O)c2c(ncn2Cc2nc(-c3ccccc3)no2)n(C)c1=O	none (no result: PI5P4K alpha inh, POLK inh, POLB inh, POLH inh, POLI inh)
O=C(NCCC(=O)N1CCN(c2ncccn2)CC1)c1ccc(Br)cc1	none (no result: PI5P4K alpha inh, POLK inh, POLB inh, POLH inh, POLI inh)
O=C1Nc2cc(C(=O)N3CCN(c4ccccc4F)CC3)ccc2NC1CSCc1ccccc1F (centres undefined)	none (no result: PI5P4K alpha inh, 12-LOX inh, POLK inh, POLH inh, POLI inh)
O=c1c2ccccc2sc2ccc(Cl)cc12	none
Oc1ccc(-c2nc(-c3ccc(O)c(O)c3)cs2)cc1	PI5P4K alpha inh inconclusive, 12-LOX inh inconclusive, POLK inh inconclusive, POLB inh 40µM, POLH inh inconclusive, POLI inh inconclusive
Cc1ccc(OCC(=O)NCC2(N3CCOCC3)CCCCC2)cc1C	12-LOX inh inconclusive, POLK inh inconclusive, POLI inh 89.1µM (no result: PI5P4K alpha inh)
CCc1c(C)nc2cc(-c3cccc(Br)c3)[nH]n2c1=O	POLB inh 25µM
CC(CC(C)C(=O)c1ccccc1)C(=O)c1ccccc1 (centres undefined)	none (no result: PI5P4K alpha inh, POLK inh, POLB inh, POLH inh, POLI inh)
S=c1[nH]nc(-c2ccco2)n1-c1ccccc1Cl	12-LOX inh inconclusive, POLB inh inconclusive
COc1ccc(-n2c(SCC(=O)Nc3ccc(Br)cc3)nc(O)cc2=O)cc1	PI5P4K alpha inh inconclusive, 12-LOX inh 2.24µM
COc1cc2c(cc1OC)-c1cc(NC3CCCCC3)nc(=O)n1CC2	12-LOX inh 25µM
CC(=O)c1c(C)oc2c(Br)cc(NS(=O)(=O)c3ccc(Br)cc3)cc12	12-LOX inh 45µM, POLB inh inconclusive, POLI inh 79µM (no result: PI5P4K alpha inh)
Cc1ccc(-c2csc(C3=C(O)CN(NC(=O)c4ccc(Br)cc4)C3=N)n2)cc1	none (no result: PI5P4K alpha inh, POLK inh, POLB inh, POLH inh, POLI inh)
